Screening data (PubChem BioAssay)
SARS PLpro yeast = qHTS of Yeast-based Assay for SARS-CoV PLP; S. cerevisiae expressing SARS-CoV PLpro, growth rescue; Potency, µM (doses to about 32.9 µM), most hits filed as activators; 330,000 compounds, 0.19% hits; also: nearly all actives have a fitted effect of over 55% in size
Pf growth 48h = Primary qHTS for delayed death inhibitors of the malarial parasite plastid, 48 hour incubation. P. falciparum luciferase growth in erythrocytes, 48 h. Potency, µM (highest dose often 28.7 µM), usual class: inhibitors. 310,000 compounds, 5.9% hits. AID 504832, 2011; active = well fitted inhibition curve with a large enough effect; inconclusive = small, poorly fitted or top-dose-only effect, or another doubt; inactive = no such curve, though single readings can be large or run the other way
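Here the parasites carry a stable luciferase gene and grow inside erythrocytes in Albumax-based RPMI medium with compound for one erythrocytic cycle. Activity is scored as loss of luminescent signal.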
Pf growth 96h = Primary qHTS for delayed death inhibitors of the malarial parasite plastid, 96 hour incubation; AID 504834, 2011; 320,000 compounds, 6.9% hits; Potency, µM (top dose mostly 28.7 µM), actives largely listed as inhibitors; P. falciparum luciferase reporter growth, 96 h; active = well fitted inhibition curve with a large enough effect; inconclusive = small, poorly fitted or top-dose-only effect, or another doubt; inactive = no such curve, though single readings can be large or run the other way
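96 h incubation, 37 C, 5% CO2, of luciferase-reporter P. falciparum-infected RBCs (2% hematocrit, 0.05% parasitemia final) with test compounds; endpoint luminescence.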
NS1 function inh = qHTS Assay for Inhibitors of Influenza NS1 Protein Function; Potency, µM (series often up to 46.1 µM); 270,000 compounds, 0.4% hits; also: actives are rising curves; nearly all actives have a fitted effect of over 50% in size
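Recovery from NS1-induced slow growth read by OD600 in budding yeast switched to galactose assay medium (pH 6.0, -URA) at 1:100 dilution. Compound 23 nl per well; the matching strain lacking NS1 serves as control.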
Large screens that a line does not name were inactive. A selection: hits, their analogues and other compounds. The true share with any hit is near 10%. Unless noted, calls follow the shape of the full dose curve.

O=C(NCc1ccccn1)c1ccc(OC2CCN(Cc3ccccc3)CC2)cc1	none
Cc1ccc(C(=O)CN2C(=O)c3ccccc3S2(=O)=O)cc1	Pf growth 48h 3.7µM
COc1ccc(NC(=O)[C@@H](NS(=O)(=O)c2cccc(Cl)c2)C(C)C)cc1S(=O)(=O)N1CCOCC1	none (no result: Pf growth 48h, Pf growth 96h, NS1 function inh)
O=C(C[C@H]1C/C=C\CCCC(=O)OC[C@H]2CCCN2C1=O)NCCO	none (no result: Pf growth 48h, Pf growth 96h, NS1 function inh)
COc1cc(-n2c(=O)c3ccccc3n(CC(=O)OCc3ccccc3)c2=O)cc(OC)c1OC	Pf growth 96h 9.28µM (no result: NS1 function inh)
CCCCS(=O)(=O)/C=C\C=C/S(=O)(=O)CCCC	Pf growth 48h 9.3µM, Pf growth 96h inconclusive
COc1cccc(NC(=O)Cn2c(=O)n(CCC(=O)NC3CCN(Cc4ccccc4)CC3)c(=O)c3ccccc32)c1	Pf growth 48h inconclusive, Pf growth 96h 15µM
CC(C)Cc1ccc(CN2CCCC(NC(=O)CCN3CCCO3)C2)cc1 (stereo unspecified)	Pf growth 96h inconclusive
CN1C[C@H](C(=O)N[C@]2(C)O[C@@]3(O)[C@@H]4CCCN4C(=O)[C@H](Cc4ccccc4)N3C2=O)CC2c3cccc4[nH]cc(c34)C[C@H]21 (stereo partly specified)	Pf growth 48h 1.9µM, Pf growth 96h 1.3µM (no result: SARS PLpro yeast, NS1 function inh)
CN(C)c1ccc(S(=O)(=O)N(C)C)cc1NC(=O)Cc1cccc2ccccc12	Pf growth 48h inconclusive, Pf growth 96h inconclusive
O=C(C1=C[C@@H](c2csc3ccccc23)C[C@@H](OCc2ccc(CO)cc2)O1)N1CCN(Cc2ccccc2)CC1	Pf growth 48h inconclusive, Pf growth 96h 5.2µM
CC1(C)O[C@@H](CC(=O)O)[C@]23CO[C@H](C(=O)[C@]4(C)C2CC[C@@]2(C)[C@H](c5ccoc5)OC(=O)C5O[C@]524)[C@@H]13 (stereo partly specified)	none (no result: Pf growth 48h, Pf growth 96h, NS1 function inh)
CCOc1ccc(C(=O)c2ccncc2)cc1	none (no result: Pf growth 96h)
C=CCN1C(=O)c2ccccc2Sc2ccc(C(=O)N3CCN(C)CC3)cc21	Pf growth 48h inconclusive, Pf growth 96h 9.3µM
CCN(CC)S(=O)(=O)c1cc(OC)ccc1N=Nc1ccc(O)c2ncccc12	Pf growth 48h inconclusive
CSCCC(NC(=O)c1ccco1)C(=O)Nc1ccc(C)cn1 (stereo unspecified)	none (no result: NS1 function inh)
CCCCOc1cccc(-c2cc(C(=O)NNC(=S)NCC)c3ccccc3n2)c1	Pf growth 96h 11.7µM (no result: Pf growth 48h)
COCc1cc(Sc2ccc(Cl)cc2Cl)nc(-c2ccccc2)n1	Pf growth 48h 12µM, Pf growth 96h inconclusive
COc1cccc(NC(=O)C(=O)N/N=C/c2ccc3c(c2)OCO3)c1	Pf growth 96h 10µM
CCC(C)N1CCC(Oc2ccc(C(=O)NCc3ccccn3)cc2)CC1 (stereo unspecified)	Pf growth 96h 10µM
CN1CCN(Cc2ccc3ccccc3c2)CC1	Pf growth 48h inconclusive, Pf growth 96h 12µM
Cc1cccc(OCC(=O)Nc2nnc(-c3ccco3)s2)c1	Pf growth 96h 5.2µM
O=C(c1ccco1)N1CCN(Cc2csc(-c3ccccc3Cl)n2)CC1	none
CCC(C)NC(=O)c1ccccc1NC(=O)c1ccc(CSc2ccccc2)cc1 (stereo unspecified)	Pf growth 48h 11.7µM
Cc1cc(C)c2c(n1)sc1c(O)cc(=O)[nH]c12	Pf growth 96h 7.38µM, NS1 function inh inconclusive
CCC(O)(CC)C(=O)NN(C(=O)CCl)c1ccccc1	Pf growth 48h inconclusive, Pf growth 96h 5.2µM
O=C(Nc1ccc(OC(=O)c2ccco2)cc1)c1ccco1	Pf growth 96h inconclusive
COCCN(Cc1nc(-c2ccc(-c3ccccc3)cc2)oc1C)C(C)C	Pf growth 96h inconclusive
CCN(CC)c1ccc(NC(=O)COc2ccccc2C)cc1S(=O)(=O)Nc1ccccc1OC	Pf growth 48h 9.3µM, Pf growth 96h inconclusive
O=Cc1ccc(OC(=O)CCCCC(=O)Oc2ccc(C=O)cc2)cc1	Pf growth 48h inconclusive, Pf growth 96h 0.0033µM
CCOC(=O)c1c(NC(=O)/C=C/C(=O)O)sc(C)c1-c1ccc(C)c(C)c1	Pf growth 48h 9.3µM
CCN1/C(=C2\SC(=S)N(Cc3ccccc3)C2=O)Sc2ccccc21	none
Cc1cc(CN2CCCC(N3CCc4ccccc4C3)C2)cc(C)c1O (stereo unspecified)	Pf growth 48h inconclusive, Pf growth 96h 10.4µM
O=C(N/C(=C\c1cccnc1)C(=O)N1CCOCC1)c1cccc(Br)c1	Pf growth 96h inconclusive
COCC(C)n1c(SCC(=O)NC(=O)NC2CCCC2)nc2ccccc2c1=O (stereo unspecified)	Pf growth 48h 13.1µM, Pf growth 96h inconclusive (no result: NS1 function inh)
COC(=O)C1=C(c2ccccc2OCc2ccccc2)C[C@@H]2CC[C@H]1N2C(=O)NCCc1ccc(F)cc1	Pf growth 48h 10µM, Pf growth 96h inconclusive (no result: NS1 function inh)
CCCCn1c(C2CCCCC2)nc2cc3[nH]c(=O)c(C(C)C)nc3cc21	Pf growth 96h 9.3µM
COc1ccc(/C=C(\NC(=O)c2ccccc2)C(=O)N2CCC(C)CC2)cc1	Pf growth 48h 13µM (no result: NS1 function inh)
CCC(C)NC(=O)c1cc(OC)c(OC)c(OC)c1 (stereo unspecified)	Pf growth 96h 2.3µM
CC(=O)c1c(C(C)=O)c(C)n(Cc2ccc(Cl)cc2)c1C	Pf growth 96h 1.5µM (no result: Pf growth 48h)
C/C(=N\NC(N)=S)C1(C)CC2(CC(C)(C)OC2=O)C(=O)O1 (stereo unspecified)	Pf growth 48h inconclusive
O=C(CN1C(=O)NC2(CCCCCC2)C1=O)c1ccc(F)cc1	none (no result: SARS PLpro yeast, NS1 function inh)
CC(C)(C)[C@H]1C=C(C(=O)N2CCN(Cc3ccccc3)CC2)O[C@@H](OCCCCO)C1	Pf growth 48h inconclusive, Pf growth 96h inconclusive
O=C1C=CC(=C(c2ccc(O)cc2)c2ccc(O)cc2)C=C1	Pf growth 48h 7.4µM, Pf growth 96h 7.4µM (no result: NS1 function inh)
Cc1occc1C(=O)NNC(=O)c1ccccc1[N+](=O)[O-]	none
N/C(CN1CCCC1=O)=N\OC(=O)c1ccc(Cl)cc1	Pf growth 96h 11.7µM
CN(Cc1ccccc1)C(=O)COC(=O)CN1C(=O)c2ccccc2C1=O	none (no result: Pf growth 48h, Pf growth 96h, NS1 function inh)
CCCN1CCN(C(=O)C2CCN(S(=O)(=O)c3ccc4c(c3)NC(=O)C(C)S4)CC2)CC1 (stereo unspecified)	SARS PLpro yeast inconclusive, Pf growth 96h inconclusive
CCC(Oc1ccccc1)C(=O)N(C)CC(=O)N(CC(C)C)c1c(N)n(CC(C)C)c(=O)[nH]c1=O (stereo unspecified)	Pf growth 48h inconclusive (no result: NS1 function inh)
COc1ccc(OC2C(=O)N(c3ccc(C)c(C)c3)C2c2ccc(OC)c(OC)c2)cc1 (stereo unspecified)	SARS PLpro yeast inconclusive, Pf growth 48h 9.3µM, Pf growth 96h inconclusive, NS1 function inh inconclusive
